Rab9 prom act: activators of Rab9 promoter | Huh7 Rab9 promoter-luciferase reporter, luminescence, 24 h | Potency, µM (series often up to 9.22 µM), for the others: top-dose activation, negative = inhibition, hits mostly activators | actives 2.8% (n = 320,000); further: % of control where 0% means no effect; nearly all actives have a fitted effect of over 60% in size
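Huh7 cells stably carrying Rab9 promoter–luciferase reporter, plated 1500 cells/well, compound added after 2 h and incubated 24 h at 37 °C; luciferase luminescence then read after 10 min with detection reagent.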
ELG1 genotoxic: inducers of genotoxicity in HEK293T ELG1-luciferase cells; HEK293T ELG1-luciferase reporter, luminescence, 16 h; Potency, µM (titrated, usually from 46 µM), for inactives: at the highest dose activity change, positive = activation, most hits filed as activators; actives 1.3% (n = 330,000); AID 504466; further: % of control where 0% means no effect; nearly all actives have a fitted effect of over 60% in size
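After overnight (16 hr) compound treatment at 37 °C, ELG1-luciferase HEK293T cells were lysed with ONE-Glo; luminescence quantified 30 min later at room temperature.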
NPC1 promoter act: activates the NPC1 promoter; Huh7 NPC1 promoter luciferase reporter, 24 h; Potency, µM (highest dose often 9.22 µM), for the others: at the highest dose activation, actives largely listed as activators; actives 2.4% (n = 320,000); AID 485313; further: % of control where 0% means no effect; nearly all actives have a fitted effect of over 60% in size
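Luciferase expression driven by the NPC1 promoter was measured in stably transfected Huh7 cells after a 24 h compound incubation, using a luciferase reagent and a luminescence read.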
SMN2 splice up: SMN2 splice variant enhancement; HEK293 SMN2-luciferase splicing reporter, luminescence, 30-36 h; Potency, µM (titrated, usually from 46.1 µM), inactives show top-dose activity change, positive = activation, most hits filed as activators; actives 2.8% (n = 210,000); AID 1458; further: % of control where 0% means no effect; nearly all actives have a fitted effect of over 55% in size
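HEK293 cells carry an SMN2 minigene-luciferase reporter in which exon 7 inclusion puts luciferase in frame. Cells were seeded at 2000 cells/well, attached for 10-12 hours, then exposed to compounds for 30-36 hours at 37C before ONE-Glo luminescence.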
ELG1 DNA repair: blocks ELG1-dependent DNA repair in HEK293T cells | HEK293T ELG1-luciferase reporter, luminescence, 16 h; DNA damage induced by 5-fluorouridine | Potency, µM (titrated, usually from 46.1 µM), inactives show top-dose activity change, negative = inhibition, actives largely listed as inhibitors | actives 2.3% (n = 330,000); further: on the % scale 0 is the no-effect control and ±100 the full control effect; nearly all actives have a fitted effect of over 55% in size
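Quantitative HTS, concentration-response format. 2,000 cells/well co-treated with 5-fluorouridine and compound, 16 hr in 5% CO2 at 37 °C; ONE-Glo luminescence read after 30 min.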
FLuc modulator: inhibits or activates purified firefly luciferase, miR-21 counter-screen; actives 6.9% (n = 360,000); purified FLuc, Km substrates, luminescence inhibition; Potency, µM (top dose mostly 57.5 µM), for inactives: top-dose activity change, negative = inhibition, hits mostly inhibitors; P08659;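 further: plate controls were vehicle for no effect and reference inhibitor for full effect; nearly all actives have a fitted effect of over 55% in size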
Target sequence (P08659 whole entry, looked up): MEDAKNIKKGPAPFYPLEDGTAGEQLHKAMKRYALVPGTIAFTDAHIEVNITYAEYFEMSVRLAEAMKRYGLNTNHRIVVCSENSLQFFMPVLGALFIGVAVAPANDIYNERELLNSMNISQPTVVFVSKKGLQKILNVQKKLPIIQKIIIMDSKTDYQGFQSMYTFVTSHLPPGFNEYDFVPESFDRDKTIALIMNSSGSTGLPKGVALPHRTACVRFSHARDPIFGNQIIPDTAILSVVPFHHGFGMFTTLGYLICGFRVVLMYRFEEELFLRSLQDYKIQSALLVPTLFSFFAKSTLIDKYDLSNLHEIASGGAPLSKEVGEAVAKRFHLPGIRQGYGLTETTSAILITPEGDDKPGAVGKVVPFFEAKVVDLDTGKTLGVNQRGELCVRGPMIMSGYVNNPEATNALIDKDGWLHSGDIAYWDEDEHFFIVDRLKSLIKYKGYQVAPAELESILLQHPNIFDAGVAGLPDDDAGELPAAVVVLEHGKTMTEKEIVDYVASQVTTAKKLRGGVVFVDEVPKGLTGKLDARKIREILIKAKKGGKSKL
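Purified P. pyralis luciferase (10nM final) with 10uM D-luciferin and 10uM ATP (Km levels) in 50mM Tris acetate pH 7.5, 10mM Mg acetate, 0.01% Tween-20, 0.05% BSA; qHTS 6-point titration, ~60 µM downward; luminescence read.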
Numbers without * were called inactive; [ ] = dose if it differs, or a comment. In the library only some 9.2% were active in any assay of this set; here they are far more common. The call rests on the fitted dose curve; in most records, active means well fitted curve in the direction sought with a large enough effect; inconclusive means small, poorly fitted or top-dose-only effect, or another doubt; inactive means no such curve, though single readings can be large; an effect the other way counts as inactive or inconclusive. Potency means the concentration at half of the fitted maximal effect.

Results for CCOCC(=O)Nc1cccc(-c2nc3cccnc3s2)c1C ?
Rab9 prom act: 1%; ELG1 genotoxic: 0%; NPC1 promoter act: 13%; ELG1 DNA repair: -25%; FLuc modulator: 17µM*

Results for O=C(Nc1ccon1)c1ccc(Cl)s1 ?
Rab9 prom act: 0%; ELG1 genotoxic: -4%; NPC1 promoter act: 13%; SMN2 splice up: 7%; ELG1 DNA repair: -11%; FLuc modulator: -3%

Results for Cc1ccc(Nc2nc3ccccc3s2)cc1 ?
Rab9 prom act: 0.71µM*; ELG1 genotoxic: 7.3µM*; NPC1 promoter act: 1µM*; SMN2 splice up: 2.8µM*; ELG1 DNA repair: inconclusive; FLuc modulator: 0.85µM*

Results for Cc1ccc(OCC(=O)N/N=C/c2cn(C)c3ccccc23)cc1 ?
Rab9 prom act: 11%; ELG1 genotoxic: 4%; NPC1 promoter act: 3%; ELG1 DNA repair: 4%; FLuc modulator: 11µM*

What do the screens show for `COc1c(Cl)cc(Cl)cc1/C=C(\C#N)c1nc2ccccc2[nH]1`?
FLuc modulator: 2%

What do the screens show for `COc1cccc(-n2c(CN3CCN(c4ccccc4)CC3)nc3ccc([N+](=O)[O-])cc3c2=O)c1`?
Rab9 prom act: -2%; ELG1 genotoxic: 1%; NPC1 promoter act: 0%; SMN2 splice up: -4%; ELG1 DNA repair: 18µM*; FLuc modulator: -1%

Results for O=C(Nc1ccccn1)c1ccc2c(c1)OCO2 ?
Rab9 prom act: 1.3µM*; ELG1 genotoxic: inconclusive; NPC1 promoter act: 3.2µM*; SMN2 splice up: 11µM*; ELG1 DNA repair: inconclusive; FLuc modulator: 12µM*

Results for CCOC(=O)Cc1csc(SCC(=O)c2c(N)n(CC(C)C)c(=O)n(C)c2=O)n1 ?
Rab9 prom act: -16%; ELG1 genotoxic: -6%; NPC1 promoter act: -10%; SMN2 splice up: -54%; ELG1 DNA repair: 5.2µM*; FLuc modulator: 3%

Results for COc1ccccc1CNC(=O)[C@H](C)NC(=O)C1CCN(C(=O)[C@@H]2CCCN2C(=O)OC(C)(C)C)CC1 ?
Rab9 prom act: -1%; ELG1 genotoxic: -1%; NPC1 promoter act: 1%; ELG1 DNA repair: 14%; FLuc modulator: -5%

Results for O=C(Nc1ccc2c(c1)OCCO2)N1CCN(Cc2ccccc2)CC1 ?
Rab9 prom act: inconclusive; ELG1 genotoxic: 2%; NPC1 promoter act: inconclusive; SMN2 splice up: 18%; ELG1 DNA repair: inconclusive; FLuc modulator: 13µM*

How did Cc1ccc(OC(=O)C2c3ccccc3Oc3ccccc32)cc1C do in these assays?
Rab9 prom act: -7%; ELG1 genotoxic: 11%; NPC1 promoter act: 1%; SMN2 splice up: 26%[1.84 µM]; ELG1 DNA repair: 0%; FLuc modulator: 0%

How did CCc1nnc(NC(=O)CSCc2cc(=O)c3ccc(C)cc3[nH]2)s1 do in these assays?
FLuc modulator: -8%

How did CCCCCN(C(=O)CSc1n[nH]c(-c2ccc(C)cc2)n1)c1c(N)n(CCCC)c(=O)[nH]c1=O do in these assays?
Rab9 prom act: 23%; ELG1 genotoxic: 9%; NPC1 promoter act: 0%; ELG1 DNA repair: inconclusive; FLuc modulator: 2.7µM*

How did COc1cc(C[C@@H]2C(=O)OC[C@H]2Cc2ccc(OC)c(OC)c2)ccc1O do in these assays?
Rab9 prom act: -35%; ELG1 genotoxic: 1%; NPC1 promoter act: -31%; ELG1 DNA repair: 1%; FLuc modulator: -1%

What do the screens show for `CC1CCN(C(=O)CSCC(=O)Nc2nc(-c3cccs3)cs2)CC1`?
Rab9 prom act: 16%; ELG1 genotoxic: 10%; NPC1 promoter act: 13%; SMN2 splice up: inconclusive; ELG1 DNA repair: inconclusive; FLuc modulator: inconclusive

What do the screens show for `CCc1cc2c(=O)c(-c3nc4ccccc4n3C)c(COCC(=O)O)oc2cc1O`?
Rab9 prom act: 11%; ELG1 genotoxic: -2%; NPC1 promoter act: 2%; SMN2 splice up: 11%; ELG1 DNA repair: 13%; FLuc modulator: 1%
